Only some compounds are listed: those with a hit (about 4.3% of all), similar ones and a draw of the others.
BoNT-F LC inh: BoNT/F light chain protease inhibitors, primary screen, biochemical, flow cytometry, MLPCN library | Botulinum neurotoxin type F light chain protease (Clostridium botulinum) | Multiplex microsphere protease cleavage assay | inhibition, % at 10 µM | actives 0.22% (n = 360,000); in the data active = inhibition above about 35%, passing the limit was not always enough; inconclusive = no clear call, values can overlap the other calls; note: plate controls were buffer without enzyme for full effect and enzyme alone for no effect
Autofluor counter: flagged as autofluorescent in microsphere protease counterscreen; compound autofluorescence counterscreen, microsphere flow cytometry; active compounds read high; fluorescence intensity (concentration not given with the values); AID 624483; actives 3.1% (n = 360,000); in the data active = fluorescence intensity above about 16000; inconclusive = no clear call, values can overlap the other calls
Anthrax LF prot: Bacillus anthracis LF protease inhibitors, primary screen, biochemical, multiplex microsphere, MLPCN library; multiplex microsphere protease cleavage assay; inhibition, % at 10 µM; actives 0.12% (n = 360,000); Lethal factor (Bacillus anthracis), P15917; note: plate controls were buffer without enzyme for full effect and enzyme alone for no effect
MazF activator: activators of E. coli MazEF toxin-antitoxin RNase, primary screen, biochemical, fluorescence, uHTS | Endoribonuclease toxin MazF (Escherichia coli (strain K12)), P0AE70 | FAM/BHQ RNA-DNA oligo cleavage fluorescence, 5 h | activation, % at 20 µM | actives 0.32% (n = 350,000); in the data active = activation above about 50%
Target sequence (P0AE70 whole entry, looked up): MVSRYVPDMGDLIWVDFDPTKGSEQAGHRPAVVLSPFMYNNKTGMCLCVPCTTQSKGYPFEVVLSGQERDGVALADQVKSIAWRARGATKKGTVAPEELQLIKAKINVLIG
BoNT-A LC inh2: BoNT/A light chain protease inhibitors, primary screen, biochemical, flow cytometry, MLPCN library; multiplex microsphere protease substrate cleavage; Botulinum neurotoxin type A light chain protease (Clostridium botulinum A str. ATCC 3502); inhibition, % at 10 µM; actives 0.17% (n = 360,000); AID 588499, 2011; note: plate controls were buffer without enzyme for full effect and enzyme alone for no effect
PfHsp40 yeast: rescue of yeast from PfHsp40 toxicity, primary screen, S. cerevisiae, ATP luminescence. S. cerevisiae expressing PfHsp40, growth rescue. growth rescue, % at 12.5 µM. actives 0.68% (n = 340,000); in the data active = growth rescue above about 28%, passing the limit was not always enough; inconclusive = no clear call, values can overlap the other calls;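 note: yeast W303a lacking pdr1 and pdr3 grown in galactose medium; growth measured after three days at 30 °C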
Active calls of the source: *; ? = inconclusive; · = no result shown. Cut-off read from the data, not from the text of the source, unless noted: active = inhibition above about 30%; inconclusive = no clear call, values can overlap the other calls; inactive = below that.

SMILES	BoNT-F LC inh	Autofluor counter	Anthrax LF prot	MazF activator	BoNT-A LC inh2	PfHsp40 yeast
CC#CCOCC1CNC(=O)O1 (stereo unspecified)	5	3757	-1	2	0	·
COc1cccc(CN2CCN(c3ncccn3)CC2)c1	-3	22009*	-2	4	0	-2
Clc1ccc(COC(Cn2ccnc2)c2ccc(Cl)cc2Cl)c(Cl)c1 (stereo unspecified)	-4	5830	-10	-37	-1	91*
Cc1cc(NS(=O)(=O)c2ccc(NC(=O)Nc3cccc(C(F)(F)F)c3)cc2)no1	-9	5637	-2	2	-1	0
Cc1ccc(/C=C2/C(=O)c3ccc(C(=O)O)cc3C2=O)o1	-7	4635	-16	4	0	45*
Nc1c(C(=O)NC23CC4CC(CC(C4)C2)C3)sc2nc3c(c(C(F)(F)F)c12)CCC3	-3	24363*	-2	0	?	1
CC(C)c1ccc(CC(=O)N2CCC2(C)C(=O)NS(=O)(=O)c2ccc(Cl)s2)cc1 (stereo unspecified)	0	3399	1	·	0	·
CCN(CC)c1ccc(N=Cc2c(O)n(-c3ccccc3C)c(=O)[nH]c2=O)cc1	-4	9636	0	-41	0	-2
CCN1CCCC1CNC(=O)c1cc2c(C)nc3ccccc3c2o1 (stereo unspecified)	9	17361*	-6	-8	7	0
CCOc1cc(C(=O)Nc2cc(C(=O)OC)ccc2C)ccc1OCC(=O)N1CCOCC1	4	3827	2	5	-1	5
Cc1ccc(S(=O)(=O)N2CCOCC2)cc1NC(=O)COC(=O)c1ccc(Cl)nc1	·	·	·	-2	·	-2
O=C(CSc1nnc(-c2ccccc2)c(-c2ccccc2)n1)NCc1ccco1	-3	9779	7	10	0	1
COc1cc(C(c2c(C)[nH][nH]c2=O)c2c(C)[nH][nH]c2=O)ccc1OC(=O)c1cccc([N+](=O)[O-])c1	-5	2480	-3	7	1	0
CCN1CCc2c(sc(NC(=O)COc3ccccc3)c2C(=O)OC)C1	3	6187	-4	-11	-1	0
COC(=O)c1ccc(NC(=O)CN(C)S(=O)(=O)c2ccc(OC)c(C)c2)cc1	-8	24716*	-4	0	-4	2
C=CCn1c(=O)c(C(=O)NCCc2ccccc2)c(O)c2ccccc21	23	6725	-1	-10	?	94*
O=C(N/N=C/c1ccc[nH]1)c1ccccc1O	-6	3291	-7	7	0	76*
Clc1ccccc1CSc1ncn(-c2ccccc2)n1	0	21905*	2	-7	2	3
CN(C(=O)c1cccs1)c1ccc(OCC(=O)Nc2ccc(C(=O)O)cc2)cc1	-1	4490	0	8	0	0
Cc1ccc(S(=O)(=O)NCc2ccccc2)cc1	?	?	-1	3	5	1
O=C(COc1ccc(Cl)cc1Cl)NNC(=S)NC(=O)c1ccco1	?	3874	15	4	-1	1
CN(C)c1nc2c(c(=O)n(C)c(=O)n2C)n1Cc1ccccc1	-2	22117*	1	3	0	0
Cc1c(NC(=O)C(=O)/C=C(/O)c2ccccc2)c(=O)n(-c2ccccc2)n1C	-8	8686	-4	-7	-1	-1
COc1ccc(OCC(=O)NNC(=O)CCc2ccccc2)cc1	-4	2012	2	10	0	-2
COc1cccc(-c2csc(N3CCN(C(=O)Nc4ccccc4OC)CC3)n2)c1	-7	21006*	-5	1	?	1
CC(=O)c1ccc(C(=O)N2CCCC(CO)(Cc3ccccc3C)C2)s1 (stereo unspecified)	-4	5620	3	5	0	1
CC(NS(=O)(=O)CCNC(=O)c1ccccc1)c1ccccc1 (stereo unspecified)	3	6126	-4	5	0	0
CCOc1cc(NS(=O)(=O)c2ccc(NC(C)=O)cc2)c(OCC)cc1NC(=O)C(C)C	6	20625*	-8	-3	3	0
CCCNC(=O)C(Cc1ccc(F)cc1)NC(=O)c1ccc(C#N)cc1 (stereo unspecified)	-2	2975	3	8	0	2
O=C(Nn1c(O)c(C=C2N=c3ccccc3=N2)sc1=S)c1cccc(Cl)c1	55*	5573	56*	-9	55*	-1

Source: PubChem BioAssay (several laboratories)
